Laboratory results published in PubChem BioAssay AID1159580 (chemical genetic matrix, 2015).
Several values for one entry are separate records, joined by “and”; a condition that tells them apart may be missing. Equal values may be shown once. Among all 5,500 compounds or so, about 2,000 (36%) were called active. Not shown: some 18% with an inconclusive outcome. Cut-off read from the data, not from the text of the source: active = normalized growth mostly below about 0.91 (no sharp cut-off); inconclusive = no clear call, values can overlap the other calls; inactive = mostly above about 0.92. Some of the results follow.

Experiment: chemical genetic growth profiling, strain panel (AID 1159580);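 note: tested at 20 µM; growth read once vehicle control cultures reached saturation at 30 °C; 1 = growth at the plate median or of vehicle wells; lower values mean less growth of the strain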
Details: S. cerevisiae deletion strains, growth OD

Measured: normalized growth

CON
inactive: locus YAL013W, strain DEP1, stronger effect = lower value 0.992 | locus YAL021C, strain ccr4, stronger effect = lower value 0.994 | locus YAL026C, strain drs2, stronger effect = lower value 1.01 | locus YAL030W, strain snc1, stronger effect = lower value 1.02 | locus YBL061C, strain skt5, stronger effect = lower value 1.01 | locus YBR009C, strain hhf1, stronger effect = lower value 1.01 | locus YBR021W, strain FUR4, stronger effect = lower value 1 | locus YBR023C, strain chs3, stronger effect = lower value 1.01 | locus YBR171W, strain sec66, stronger effect = lower value 0.995 | locus YBR229C, strain ROT2, stronger effect = lower value 1 | locus YBR231C, strain swc5, stronger effect = lower value 1.01 | locus YBR279W, strain paf1, stronger effect = lower value 0.991 | locus YCL011C, strain gbp2, stronger effect = lower value 1.02 | locus YCL016C, strain dcc1, stronger effect = lower value 1.04 | locus YCL029C, strain bik1, stronger effect = lower value 0.976 | locus YCL069W, strain vba3, stronger effect = lower value 0.976 | locus YCR088W, strain abp1, stronger effect = lower value 0.987 | locus YDL005C, strain med2, stronger effect = lower value 0.994 | locus YDL035C, strain GPR1, stronger effect = lower value 0.988 | locus YDL040C, strain nat1, stronger effect = lower value 0.994 | locus YDL074C, strain BRE1, stronger effect = lower value 1.04 | locus YDL101C, strain DUN1, stronger effect = lower value 1.01 | locus YDL134C, strain PPH21, stronger effect = lower value 0.997 | locus YDL185W, strain tfp1, stronger effect = lower value 0.968 | locus YDL192W, strain arf1, stronger effect = lower value 0.986 | locus YDR001C, strain nth1, stronger effect = lower value 0.998 | locus YDR069C, strain doa4, stronger effect = lower value 1.02 | locus YDR101C, strain arx1, stronger effect = lower value 1.02 | locus YDR137W, strain rgp1, stronger effect = lower value 1.03 | locus YDR150W, strain NUM1, stronger effect = lower value 0.993 | locus YDR159W, strain sac3, stronger effect = lower value 0.993 | locus YDR162C, strain NBP2, stronger effect = lower value 0.98 | locus YDR195W, strain ref2 0.993 | locus YDR297W, strain sur2, stronger effect = lower value 1.02 | locus YDR318W, strain mcm21, stronger effect = lower value 0.99 | locus YDR334W, strain swr1, stronger effect = lower value 0.975 | locus YDR335W, strain msn5, stronger effect = lower value 1.02 | locus YDR388W, stronger effect = lower value 1.01 | locus YDR392W, strain spt3, stronger effect = lower value 1.12 | locus YDR502C, strain sam2, stronger effect = lower value 0.999 | locus YEL003W, strain gim4, stronger effect = lower value 0.993 | locus YEL037C, strain rad23, stronger effect = lower value 0.984 | locus YEL061C, strain CIN8 (second series), stronger effect = lower value 0.99 | locus YEL061C, strain CIN8, stronger effect = lower value 0.997 | locus YER015W, strain faa2, stronger effect = lower value 1.01 | locus YER016W, strain bim1, stronger effect = lower value 1.02 | locus YER110C, stronger effect = lower value 0.981 | locus YER111C, strain swi4, stronger effect = lower value 1.01 | locus YER155C, strain BEM2 (second series), stronger effect = lower value 1.05 | locus YER155C, strain BEM2, stronger effect = lower value 0.991 | locus YER167W, strain BCK2, stronger effect = lower value 0.997 | locus YFR010W, strain ubp6, stronger effect = lower value 0.976 | locus YGL078C, strain dbp3, stronger effect = lower value 0.984 | locus YGL086W, strain mad1, stronger effect = lower value 1.02 | locus YGL167C, strain pmr1, stronger effect = lower value 0.993 | locus YGL173C, strain kem1, stronger effect = lower value 0.998 | locus YGL227W, strain vid30, stronger effect = lower value 0.995 | locus YGL240W, strain doc1, stronger effect = lower value 0.994 | locus YGL248W, strain PDE1, stronger effect = lower value 1.02 | locus YGL253W, strain hxk2, stronger effect = lower value 1.01 | locus YGR135W, strain pre9, stronger effect = lower value 0.982 | locus YGR229C, strain SMI1, stronger effect = lower value 1.01 | locus YGR252W, strain gcn5, stronger effect = lower value 1.03 | locus YHR013C, strain ard1, stronger effect = lower value 1.03 | locus YHR027C, strain rpn1, stronger effect = lower value 1.02 | locus YHR030C, strain SLT2, stronger effect = lower value 0.989 and 0.974 | locus YHR079C, strain IRE1 (second series), stronger effect = lower value 0.98 | locus YHR079C, strain IRE1, stronger effect = lower value 0.987 | locus YHR094C, strain hxt1, stronger effect = lower value 1 | locus YHR129C, strain ARP1, stronger effect = lower value 0.997 | locus YHR142W, strain chs7, stronger effect = lower value 1.01 | locus YHR200W, strain rpn10, stronger effect = lower value 0.969 | locus YIL066C, strain RNR3, stronger effect = lower value 1.02 | locus YIL073C, strain SPO22, stronger effect = lower value 0.941 | locus YIL125W, strain kgd1, stronger effect = lower value 0.999 | locus YIR030C, strain dcg1, stronger effect = lower value 0.993 | locus YJL092W, strain hpr5, stronger effect = lower value 0.998 | locus YJL095W, strain BCK1 (second series), stronger effect = lower value 1.02 | locus YJL095W, strain BCK1, stronger effect = lower value 1.06 and 0.986 | locus YJL115W, strain asf1, stronger effect = lower value 0.989 | locus YJL129C, strain trk1, stronger effect = lower value 1.02 | locus YJL134W, strain LCB3, stronger effect = lower value 0.99 | locus YJL154C, strain vps35, stronger effect = lower value 0.981 | locus YJL164C, strain tpk1, stronger effect = lower value 0.996 | locus YJL166W, strain qcr8, stronger effect = lower value 0.981 | locus YJL168C, strain set2, stronger effect = lower value 0.996 | locus YJL187C, strain SWE1 (second series), stronger effect = lower value 1.01 | locus YJR043C, strain POL32, stronger effect = lower value 1.01 | locus YJR066W, strain TOR1, stronger effect = lower value 0.92
